Usually inhibition stands for the drop in the measured response relative to a control, in per cent.

About 3,100 (0.97%) of roughly 320,000 compounds were called active.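 How the source made its calls: active means mean replicate inhibition of at least 70% and a set share of replicates each scoring 70 or more; inconclusive means meets just one of the two criteria; inactive means fails both criteria.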 The full list was thinned out, with actives kept by preference.

The assay deals with Scavenger receptor class B member 1 (Mus musculus) (UniProt Q61009). Kind of assay: inhibitors of SR-BI mediated HDL lipid uptake, primary screen, ldlA[mSR-BI] cells, fluorescence, single point (AID 488896).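 Further: 0% = median of neutral control wells and 100% = median of positive control wells.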 The note with it: ldlA[mSR-BI] CHO cells, DiI-HDL uptake fluorescence, 3 h; at 12.5 µM; active compounds read high.
Chain of Scavenger receptor class B member 1 (Mus musculus) (Q61009 whole entry, looked up): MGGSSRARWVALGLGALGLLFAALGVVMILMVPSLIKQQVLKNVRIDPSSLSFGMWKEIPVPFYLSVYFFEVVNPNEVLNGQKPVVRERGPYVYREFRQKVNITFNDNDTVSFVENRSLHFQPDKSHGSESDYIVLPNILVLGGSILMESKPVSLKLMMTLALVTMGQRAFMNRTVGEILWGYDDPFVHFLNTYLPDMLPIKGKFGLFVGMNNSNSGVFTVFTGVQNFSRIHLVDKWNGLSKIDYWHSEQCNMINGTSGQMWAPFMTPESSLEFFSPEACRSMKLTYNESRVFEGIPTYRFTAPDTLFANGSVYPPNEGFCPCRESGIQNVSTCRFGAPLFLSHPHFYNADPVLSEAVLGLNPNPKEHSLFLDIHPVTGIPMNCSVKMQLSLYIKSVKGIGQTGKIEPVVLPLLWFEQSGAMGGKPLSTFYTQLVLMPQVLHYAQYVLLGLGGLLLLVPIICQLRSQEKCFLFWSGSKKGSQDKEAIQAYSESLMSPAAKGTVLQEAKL
On to `O=c1oc2ccccc2c(=O)c2ccccc12`, for which the inhibition is -23.4% (inactive).
The result for `COc1ccc2sc(-c3ccc(N(C)C)cc3)c(-c3ccc4cc[nH]c4c3)c2c1` reads 85% (active); that for `Cc1cccc(NC(=O)c2ccc([N+](=O)[O-])o2)c1`, 0.0135% (inactive).
Take `COc1ccc2c(c1)c(=Cc1ccc(N(C)C)cc1)c1cc(-c3ccccc3)[n+](C)n12`: the inhibition is -63.4% (inactive).
Take `c1ccc2c(c1)OC1OC2Oc2ccccc21`: the inhibition was -7.46% (inactive).
The result for `O=C(Nc1ccccc1Cl)c1ccccc1S(=O)(=O)c1ccccc1[N+](=O)[O-]` reads 4.02% (inactive); that for `COc1ccc(-n2c(SCC(=O)NCc3ccco3)nnc2-c2c[nH]c3ccccc23)cc1`, 71.4% (active); that for `Cc1ccc2c(O)c(Cc3ccccc3)c(=O)[nH]c2n1`, 7.66% (inactive).
Under `CCNCCC(=O)N1c2ccccc2Sc2ccc(NC(=O)OCC)cc21` stands -8.72% (inactive); under `Cc1ccccc1OCC(=O)Nc1ccc(N2CCN(C(=O)C(C)C)CC2)c(Cl)c1`, 72% (active).
As to `Cc1cccc(C)c1OC(=O)CSc1nnc(-c2ccccc2)o1`, the inhibition is -9.02% (inactive).
`CCN1CCN(c2c(Cl)cccc2NC(=O)c2ccc(Br)o2)CC1`: the inhibition was 33.7% (inactive).
For the molecule `CC(Nc1ccc([N+](=O)[O-])cc1[N+](=O)[O-])c1ccccc1` (stereo unspecified), the inhibition was 21.4% (inactive).
The result for `CCN(CC)CCCC(C)n1c2nc(=O)[nH]c(=O)c-2nc2cc(Cl)ccc21` (stereo unspecified) reads 9.9% (inactive); that for `C/C(=N\NC(=O)c1ccc(NS(=O)(=O)c2cccs2)cc1)c1ccc2ccccc2c1`, 75.7% (active).
As to `CC(C)CN(C(=O)COC(=O)c1ccc2ccccc2c1)c1c(N)n(Cc2ccccc2)c(=O)[nH]c1=O`, the inhibition is 27.1% (inactive).
Under `CCn1c(-c2cc(OC)ccc2OC)csc1=Nc1c(C)n(C)n(-c2ccccc2)c1=O` stands -4.8% (inactive); under `COc1cc2[nH]c(O)c(C=O)c2cc1OC`, -52% (inactive); under `CCOC(=O)/C(C#N)=C/c1ccc(OCC(=O)Nc2ccccc2)c(OC)c1`, -11.4% (inactive).
On to `COc1cccc(NC(=O)CN2CCN(c3nc(-c4cccc(OC)c4)cs3)CC2)c1`, for which the inhibition was 19.1% (inactive).
For `Cc1cccc(S(=O)(=O)CC(=O)Nc2nc(-c3ccccc3)cs2)c1`, the inhibition is -18% (inactive).
Under `COc1cccc(/C=C2\Sc3ccc(C(=O)NCC4CCCO4)cc3N(C)C2=O)c1` (stereo unspecified) stands 76.6% (active); under `CC(=O)Nc1ccc(C(=O)Nc2cc(S(=O)(=O)N3CCOCC3)ccc2N2CCOCC2)cc1`, -8.12% (inactive); under `O=C1NCC(c2ccccc2)(c2ccccc2)C(=O)N1`, -22.9% (inactive).
With `Cc1[nH]n(-c2ccccc2)c(=O)c1/C=N/NC(=O)c1ccoc1C`, the inhibition is 69.6% (inactive).
As to `O=C(NN=Cc1ccccc1)c1ccccc1`, the inhibition is -4.39% (inactive).
Under `COc1ccc(C(CNC(=O)c2cccc(S(=O)(=O)Nc3ccccc3Cl)c2)N2CCOCC2)cc1` (stereo unspecified) stands 79.7% (active); under `Cc1ccc(N=C2SCCCN2C(=O)c2cccc(N3C(=O)CCC3=O)c2)cc1Cl`, 32.4% (inactive).
Turning to `C(=N/Nc1cc(N2CCOCC2)nc(N2CCOCC2)n1)/c1ccccc1`, the inhibition is 76% (active).
In the case of `Cc1cccc(CC2(O)C(=O)Nc3ccccc32)n1` (stereo unspecified), the inhibition was -13% (inactive).
Turning to `COc1ccc(C(CNC(=O)c2cccc(NS(=O)(=O)c3ccc(C)c(F)c3)c2)N2CCCC2)cc1` (stereo unspecified), the inhibition was -24.5% (inactive).
The result for `COc1ccc(CC(=O)NC(C)c2ccc(Cl)c(Cl)c2)cc1S(=O)(=O)N1CCOCC1` (stereo unspecified) reads 4.63% (inactive); that for `Cc1ccc(C)c(N2CCN(C(=O)Cn3ncn4cccc4c3=O)CC2)c1`, 10.1% (inactive); that for `O=C1C2C3C=CC(C3)C2C(=O)N1c1ncc([N+](=O)[O-])s1` (stereo unspecified), -8.82% (inactive).
Turning to `Cc1c(NC(=O)c2cc(-c3ccc(Cl)s3)nc3ccccc23)c(=O)n(-c2ccccc2)n1C`, the inhibition was 95.8% (active).
For `CC(C)Cn1cnc2c(SCc3ccc(Cl)cc3)nc(N)nc21`, the inhibition is 7.71% (inactive).
For `O=C(O)C(=Cc1ccccc1[N+](=O)[O-])c1ccccc1`, the inhibition was 0.653% (inactive).
With `Cc1cc2c(cc1C)NC1(C[C@H]3CCC(=O)N4CC[C@@H](C1)[C@@H]34)C(=NC(C)(C)CC(C)(C)C)N2` (stereo partly specified), the inhibition is -27.8% (inactive).
Consider `CN(C(=O)c1cccc(NC(=O)Cc2ccc(NC(=O)C3CCCN(C(=O)C4CCCC4)C3)cc2)c1)C1CCC1` (stereo unspecified), for which the inhibition was 86.9% (active).
The result for `CC(C)OCCCNC(=O)c1ccc(C2SCC(=O)N2Cc2ccco2)cc1` (stereo unspecified) reads 75.6% (active).
On to `O=C(NC1=CC(=O)c2ccccc2C1=O)c1ccccc1`, for which the inhibition is 2.35% (inactive).
Regarding `Cc1nn(-c2ccc(F)cc2)c(Cl)c1/C=C(/CCC(=O)O)c1nc2ccccc2s1`, the inhibition was -16% (inactive).
On to `O=C(NCC1(N2CCCCC2)CCCCC1)c1cccc(S(=O)(=O)Nc2ccccc2Cl)c1`, for which the inhibition was -8.99% (inactive).
As for `Cc1cccc(NC(=S)N2CCC(C(=O)c3ccc(F)cc3)CC2)c1`, the inhibition was 14.1% (inactive).
Consider `CC(=O)c1ccc(N=C2SCCCN2C(=O)C2CCCCC2)cc1`, for which the inhibition is 78.7% (active).
For the molecule `COc1ccc(C(CNC(=O)c2cc(S(=O)(=O)Nc3cccc(C)c3)ccc2C)N2CCCC2)cc1` (stereo unspecified), the inhibition was -20.9% (inactive).
Turning to `CCOc1ccc(NC(=O)c2ccc(NC(=O)CN3C(=O)C(=O)N(CC(C)C)C3=O)cc2)cc1`, the inhibition is 75.7% (active).
Regarding `N#CC1(Nc2ccc(-c3ccc(Cl)cc3)cc2)CCCC1`, the inhibition is 5.44% (inactive).
For `COc1ccc(OCC(=O)Nc2ccc(N3CCC(C)CC3)cc2)cc1`, the inhibition is 65.5% (inactive).
Turning to `COc1ccc(CNCCCn2cnc3c(OCc4ccccc4)ncnc32)cc1`, the inhibition is -7.17% (inactive).
In the case of `CCCC(=O)N(CCN1CCOCC1)c1nc2ccc(OCC)cc2s1`, the inhibition is 40.2% (inactive).
Under `COc1cccc(NC(=O)CN2CCN(CC(=O)Nc3ccccc3Cl)CC2)c1` stands 19.8% (inactive); under `CCc1ccc2c(c1)C1(NN=C(c3ccccc3)S1)C(=O)N2` (stereo unspecified), 115% (active).
Under `O=C(NCc1ccco1)c1ccc(Cn2c(=O)c3sccc3n(Cc3ccc(F)cc3)c2=O)cc1` stands 28.8% (inactive); under `CCOc1ccc(NC(=O)CN(C)C(=O)CCSc2ccc(F)cc2)cc1OCC`, 39.6% (inactive); under `CC(C)CN1CC(C)C(=O)N(c2ccccc2)C1=S` (stereo unspecified), -3.77% (inactive).
As to `Cc1cc(C)cc(OCC(=O)Nc2ccc(N3CCOCC3)cc2N2CCOCC2)c1`, the inhibition is 45% (inactive).
Take `COc1ccc(NC(=O)c2cc3nc(-c4ccccc4)cc(C)n3n2)cc1OC`: the inhibition is -10.7% (inactive).
For `CC1CCCN(C(=O)Cn2c(=O)oc3cc(S(=O)(=O)N4CCCCC4C)ccc32)C1` (stereo unspecified), the inhibition is -29.3% (inactive).
On to `COc1ccc(CCN(C(=O)COc2ccccc2)c2nc(-c3ccccc3)cs2)cc1OC`, for which the inhibition is 24.1% (inactive).
The result for `Cc1nc(Nc2ccccc2C)c2cnn(C)c2n1` reads -3.29% (inactive); that for `CCOC(=O)c1nc(Nc2ccc(C(=O)OC)cc2)c2ccccc2n1`, 33.7% (inactive); that for `COc1ccc(NS(=O)(=O)c2ccc(N3CCOCC3)c(NC(=O)/C=C/C(=O)O)c2)cc1`, -22.2% (inactive).
For `CC1CN(Cc2ccccc2)C(=S)NC1=O` (stereo unspecified), the inhibition was -4.96% (inactive).
Take `Nc1ccc2[nH]c(=S)sc2c1`: the inhibition was 5.71% (inactive).
For the molecule `COc1ccc(CCNC(=O)COc2cc(C)cc3oc(=O)c(C)c(C)c23)cc1OC`, the inhibition was 6.42% (inactive).
As for `S=C(Nc1ccccc1)Nc1ccc2ccccc2c1`, the inhibition is 9.12% (inactive).
Take `C[C@]12CCC(=O)C=C1C=CC1C2CC[C@@]2(C)C1CC[C@@]21CCC(=O)O1` (stereo partly specified): the inhibition was -3.73% (inactive).
The result for `CC(C)C(=O)Nc1cccc(NC(=O)c2ccc([N+](=O)[O-])cc2Cl)c1` reads -2.31% (inactive).
For `O=S1(=O)CSCS(=O)(=O)C1`, the inhibition was -19.5% (inactive).
Regarding `COc1ccc(C(=O)NC(=S)Nc2ccccc2N2CCN(S(C)(=O)=O)CC2)cc1OC`, the inhibition was 74.4% (active).
For the molecule `O=C(CSc1nnc(N2CCOCC2)n1-c1cccc(F)c1)N1CCN(c2ccccn2)CC1`, the inhibition was 0.884% (inactive).
The result for `Cc1ccc(Nc2nc(N3CCOCC3)nc(N3CCOCC3)n2)cc1Cl` reads 55% (inactive).
Take `COc1cc(OC)c(C(=O)NNC(=O)c2ccc(NS(=O)(=O)c3cccs3)cc2)cc1OC`: the inhibition was -10.6% (inactive).
As to `COc1ccc(CC(=O)Nc2nc(-c3ccc(F)c(F)c3)cs2)cc1OC`, the inhibition was 29.1% (inactive).
Take `COCCNc1cc(-c2ccccc2)nc2cc(-c3cccc(F)c3)nn12`: the inhibition was 71.2% (active).
Take `Nc1nc(-c2ccccc2)cc(-c2ccccc2)n1`: the inhibition is 9.59% (inactive).
As for `CC[C@@H]1Cc2cc(O)ccc2C2=C1c1ccc(O)cc1C[C@H]2CC`, the inhibition is 76.1% (active).
Turning to `COc1ccc(C)cc1Nc1nc(-c2c(C)[nH]c3ccccc23)cs1`, the inhibition is 77.1% (active).
For `Oc1cccc(/C=N/Nc2ccc(Cl)nn2)c1O`, the inhibition is 10.6% (inactive).
Consider `Cc1ccc(NC(=O)c2ccc(S(=O)(=O)NCC3CCCO3)cc2)cc1C` (stereo unspecified), for which the inhibition was 51.6% (inactive).
With `O=[N+]([O-])c1cccc(C=NN=Cc2ccccc2O)c1`, the inhibition is 45.3% (inactive).
As for `COc1cc2c(cc1OC)C1C(=O)c3cc(OS(C)(=O)=O)c(OC)cc3C1N(C)C2=O` (stereo unspecified), the inhibition was -1% (inactive).
The result for `O=C(Nc1c[nH]c(=O)[nH]c1=O)OCc1ccccc1` reads -8.08% (inactive); that for `CN(C)C(=S)N=c1ssc(=S)n1Cc1ccco1`, 0.753% (inactive).
Regarding `COc1ccccc1C(=O)Nc1ccc(NC(=O)c2ccco2)c(C)c1`, the inhibition was 44.6% (inactive).
Turning to `Nc1nonc1-n1nnc(C(=O)N/N=C/c2cc(Br)ccc2O)c1CSC1=NCCS1`, the inhibition is 104% (active).
Take `Cc1cccc(NC(=O)CSc2nnc(-c3ccco3)o2)c1`: the inhibition is -5.55% (inactive).
For `Cc1cc(N2CCCC2)ccc1NC(=O)COc1ccc(Cl)cc1`, the inhibition is 75.9% (active).
For the molecule `COc1ccc(NC(=O)c2cc(-c3cc(OC)c(OC)c(OC)c3)nc3ccccc23)c(OC)c1`, the inhibition was 78.3% (active).
Under `Cc1ccc(NC(=O)c2ccccn2)cc1S(=O)(=O)N1CCOCC1` stands -25.4% (inactive).

Source of the values: PubChem BioAssay AID488896 (Broad Institute, 2010).
